Laboratory results: PubChem BioAssay AID1159580 (chemical genetic matrix, 2015)
Several values for one entry are separate records, joined by “and”; a condition that tells them apart may be missing. Equal values may be shown once. The campaign covered roughly 5,500 compounds. About 2,000 (36%) were called active. About 18% were inconclusive and are not listed. Rule as the data show it: active = normalized growth mostly below about 0.91 (no sharp cut-off); inconclusive = no clear call, values can overlap the other calls; inactive = mostly above about 0.92. The list shows a part of the results.

Experiment: chemical genetic growth profiling, strain panel (AID 1159580);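 also: tested at 20 µM; growth read once vehicle control cultures reached saturation at 30 °C; 1 = growth at the plate median or of vehicle wells; lower values mean less growth of the strain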
Settings: S. cerevisiae deletion strains, growth OD

Measured: normalized growth

C[C@@H]1CC[C@@]2(OC1)OC1CC3C4CC=C5C[C@@H](O)CC[C@]5(C)C4CC[C@]3(C)C1[C@@H]2C (some centres not stated)
inactive: locus YAL021C, strain ccr4, active compounds read low 1.02 | locus YAL026C, strain drs2, active compounds read low 1.01 | locus YAL030W, strain snc1, active compounds read low 0.996 | locus YBL061C, strain skt5, active compounds read low 0.996 | locus YBR009C, strain hhf1, active compounds read low 1.01 | locus YBR021W, strain FUR4, active compounds read low 1.06 | locus YBR023C, strain chs3, active compounds read low 1 | locus YBR171W, strain sec66, active compounds read low 1 | locus YBR229C, strain ROT2, active compounds read low 1 | locus YBR231C, strain swc5, active compounds read low 0.996 | locus YBR279W, strain paf1, active compounds read low 1 | locus YCL011C, strain gbp2, active compounds read low 1.01 | locus YCL016C, strain dcc1, active compounds read low 0.996 | locus YCL029C, strain bik1, active compounds read low 0.965 | locus YCL061C, strain MRC1, active compounds read low 0.999 | locus YCL069W, strain vba3, active compounds read low 0.995 | locus YCR088W, strain abp1, active compounds read low 1 | locus YDL005C, strain med2, active compounds read low 1 | locus YDL035C, strain GPR1, active compounds read low 1.02 | locus YDL040C, strain nat1, active compounds read low 1 | locus YDL074C, strain BRE1, active compounds read low 1.02 | locus YDL101C, strain DUN1, active compounds read low 0.99 | locus YDL134C, strain PPH21, active compounds read low 0.977 | locus YDL185W, strain tfp1, active compounds read low 0.959 | locus YDL192W, strain arf1, active compounds read low 0.981 | locus YDR001C, strain nth1, active compounds read low 1 | locus YDR069C, strain doa4, active compounds read low 1.01 | locus YDR101C, strain arx1, active compounds read low 0.997 | locus YDR137W, strain rgp1, active compounds read low 0.991 | locus YDR150W, strain NUM1, active compounds read low 0.995 | locus YDR159W, strain sac3, active compounds read low 0.997 | locus YDR162C, strain NBP2, active compounds read low 1.01 | locus YDR195W, strain ref2 0.991 | locus YDR297W, strain sur2, active compounds read low 1.01 | locus YDR318W, strain mcm21, active compounds read low 0.972 | locus YDR334W, strain swr1, active compounds read low 1.01 | locus YDR335W, strain msn5, active compounds read low 1 | locus YDR388W, active compounds read low 0.976 | locus YDR392W, strain spt3, active compounds read low 0.985 | locus YDR502C, strain sam2, active compounds read low 0.986 | locus YEL003W, strain gim4, active compounds read low 1 | locus YEL037C, strain rad23, active compounds read low 0.994 | locus YEL061C, strain CIN8 (second series), active compounds read low 1.01 | locus YER015W, strain faa2, active compounds read low 0.979 | locus YER016W, strain bim1, active compounds read low 0.993 | locus YER110C, active compounds read low 0.969 | locus YER111C, strain swi4, active compounds read low 1.01 | locus YER155C, strain BEM2 (second series), active compounds read low 1.02 | locus YER155C, strain BEM2, active compounds read low 1 | locus YER167W, strain BCK2, active compounds read low 1.01 | locus YFR010W, strain ubp6, active compounds read low 1.01 | locus YGL078C, strain dbp3, active compounds read low 0.973 | locus YGL086W, strain mad1, active compounds read low 0.997 | locus YGL167C, strain pmr1, active compounds read low 0.994 | locus YGL173C, strain kem1, active compounds read low 1.01 | locus YGL227W, strain vid30, active compounds read low 0.978 | locus YGL240W, strain doc1, active compounds read low 0.985 | locus YGL248W, strain PDE1, active compounds read low 1.01 | locus YGL253W, strain hxk2, active compounds read low 1.01 | locus YGR078C, strain PAC10, active compounds read low 0.982 | locus YGR135W, strain pre9, active compounds read low 0.951 | locus YGR252W, strain gcn5, active compounds read low 0.989 | locus YHR013C, strain ard1, active compounds read low 0.986 | locus YHR027C, strain rpn1, active compounds read low 0.986 | locus YHR030C, strain SLT2, active compounds read low 0.994 and 0.991 | locus YHR079C, strain IRE1 (second series), active compounds read low 0.979 | locus YHR079C, strain IRE1, active compounds read low 0.979 | locus YHR094C, strain hxt1, active compounds read low 0.985 | locus YHR129C, strain ARP1, active compounds read low 0.993 | locus YHR142W, strain chs7, active compounds read low 1.01 | locus YHR200W, strain rpn10, active compounds read low 0.999 | locus YIL066C, strain RNR3, active compounds read low 1.01 | locus YIL073C, strain SPO22, active compounds read low 0.882 | locus YIL125W, strain kgd1, active compounds read low 0.985 | locus YIR030C, strain dcg1, active compounds read low 0.96 | locus YJL092W, strain hpr5, active compounds read low 1 | locus YJL095W, strain BCK1 (second series), active compounds read low 0.995 | locus YJL095W, strain BCK1, active compounds read low 0.989 and 0.99 | locus YJL115W, strain asf1, active compounds read low 0.997 | locus YJL129C, strain trk1, active compounds read low 0.97 | locus YJL134W, strain LCB3, active compounds read low 1 | locus YJL154C, strain vps35, active compounds read low 0.998 | locus YJL164C, strain tpk1, active compounds read low 1 | locus YJL166W, strain qcr8, active compounds read low 1.01 | locus YJL168C, strain set2, active compounds read low 0.977 | locus YJL187C, strain SWE1 (second series), active compounds read low 0.988 | locus YJL187C, strain SWE1, active compounds read low 1.02 | locus YJR043C, strain POL32, active compounds read low 1.04 | locus YJR066W, strain TOR1, active compounds read low 0.95 | locus YKL009W, strain mrt4, active compounds read low 0.986 | locus YKL068W, active compounds read low 0.984 | locus YKL085W, strain MDH1 (second series), active compounds read low 0.998 | locus YKL085W, strain MDH1, active compounds read low 0.998 | locus YKL160W, strain elf1, active compounds read low 0.987 | locus YKR001C, strain vps1, active compounds read low 0.985 | locus YKR026C, strain gcn3, active compounds read low 1 | locus YKR091W, strain srl3, active compounds read low 0.996 | locus YLL001W, strain dnm1, active compounds read low 0.997 | locus YLL026W, active compounds read low 1 | locus YLL041C, strain sdh2, active compounds read low 1 | locus YLR027C, strain aat2, active compounds read low 0.993 | locus YLR039C, strain RIC1, active compounds read low 1.05 | locus YLR058C, strain SHM2, active compounds read low 1 | locus YLR102C, strain apc9, active compounds read low 0.986 | locus YLR113W, strain HOG1, active compounds read low 0.964 | locus YLR221C, strain rsa3, active compounds read low 0.989 | locus YLR258W, strain gsy2, active compounds read low 0.995 | locus YLR262C, strain YPT6 (second series), active compounds read low 0.994 | locus YLR262C, strain YPT6, active compounds read low 1.1 | locus YLR268W, strain sec22, active compounds read low 1.01 | locus YLR320W, strain mms22, active compounds read low 0.995 | locus YLR342W, strain FKS1, active compounds read low 0.996 | locus YLR357W, strain rsc2, active compounds read low 1.04 | locus YLR370C, strain arc18, active compounds read low 1 | locus YLR371W, strain rom2, active compounds read low 0.964 | locus YLR384C, strain iki3, active compounds read low 1 | locus YLR418C, strain cdc73, active compounds read low 0.992 | locus YML016C, strain PPZ1, active compounds read low 1.01 | locus YML032C, strain rad52, active compounds read low 0.971 | locus YML120C, strain ndi1, active compounds read low 1 | locus YML124C, strain tub3, active compounds read low 0.978 | locus YMR058W, strain fet3, active compounds read low 1 | locus YMR078C, strain ctf18, active compounds read low 0.951 | locus YMR125W, strain sto1, active compounds read low 0.995 | locus YMR129W, active compounds read low 0.996 | locus YMR205C, strain PFK2, active compounds read low 0.995 | locus YMR223W, strain ubp8, active compounds read low 0.963 | locus YMR231W, strain pep5, active compounds read low 1.02 | locus YMR263W, strain SAP30, active compounds read low 0.988 | locus YMR307W, strain GAS1, active compounds read low 1.24 | locus YNL067W, strain RPL9B, active compounds read low 0.973 | locus YNL071W, strain lat1, active compounds read low 1.01 | locus YNL153C, strain GIM3, active compounds read low 0.99 | locus YNL183C, strain NPR1, active compounds read low 0.964 | locus YNL209W, strain ssb2, active compounds read low 0.997 | locus YNL233W, strain BNI4, active compounds read low 1.01 | locus YNL248C, strain rpa49, active compounds read low 0.999 | locus YNL250W, strain rad50, active compounds read low 0.954 | locus YNL271C, strain bni1, active compounds read low 0.986 | locus YNL298W, strain CLA4, active compounds read low 0.977 | locus YNL307C, strain MCK1, active compounds read low 0.992 | locus YNL322C, strain KRE1 (second series), active compounds read low 0.997 | locus YNR049C, strain mso1, active compounds read low 1 | locus YNR052C, strain pop2, active compounds read low 0.968 | locus YOL012C, strain htz1 1.17 | locus YOL147C, strain pex11, active compounds read low 0.979 | locus YOR001W, strain rrp6, active compounds read low 0.982 | locus YOR061W, strain CKA2, active compounds read low 1.01 | locus YOR069W, strain VPS5, active compounds read low 0.996 | locus YOR070C, strain gyp1, active compounds read low 0.985 | locus YOR080W, strain dia2, active compounds read low 0.999 | locus YOR083W, strain WHI5, active compounds read low 0.983 | locus YOR106W, strain vam3, active compounds read low 0.994 | locus YOR136W, strain idh2, active compounds read low 0.989 | locus YOR144C, strain elg1, active compounds read low 0.99 | locus YOR184W, strain ser1, active compounds read low 1.03 | locus YOR231W, strain MKK1, active compounds read low 0.988 | locus YOR265W, strain rbl2, active compounds read low 1.01 | locus YOR270C, strain vph1, active compounds read low 0.999 | locus YOR290C, strain snf2, active compounds read low 0.949 | locus YOR316C, strain cot1, active compounds read low 0.974 | locus YPL051W, strain arl3, active compounds read low 0.999 | locus YPL055C, strain LGE1, active compounds read low 1.03 | locus YPL078C, strain atp4, active compounds read low 1.01 | locus YPL106C, strain sse1, active compounds read low 1.02 | locus YPL240C, strain hsp82, active compounds read low 0.986 | locus YPL256C, strain CLN2, active compounds read low 0.974 | locus YPR119W, strain clb2, active compounds read low 0.967 | locus YPR141C, strain kar3, active compounds read low 0.951 | locus YPR163C, strain tif3, active compounds read low 0.969 | locus YPR167C, strain met16, active compounds read low 0.983 | strain wtn01, active compounds read low 1.01
